Hits are enriched below; roughly 4% of the tested compounds scored in any of these assays.
Mtb bLac sens: beta-lactam sensitization of Mtb H37Rv | M. tuberculosis H37Rv growth with meropenem, percent inhibition | inhibition, % at 25 µM | 330,000 compounds, 0.27% hits; call rule not given here;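 note: growth measured after seven days incubation then overnight dye step; 0% = bacteria only wells and 100% = bacteria with antibiotic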
Mtb UGM inh: blocks M. tuberculosis UGM enzyme; P9WIQ1; 320,000 compounds, 0.06% hits; purified UGM, fluorescence polarization probe displacement; inhibition, % at 10 µM; in the data active = inhibition above about 10%, passing the limit was not always enough; inconclusive = no clear call, values can overlap the other calls
FBA Mtb inh: Mtb fructose-bisphosphate aldolase inhibition | 360,000 compounds, 2.3% hits | P9WQA3 | purified M. tuberculosis FBA, fluorescence read-out | AID 588726 | inhibition, % at 1 µM; in the data active = inhibition above about 27%;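 note: 0% = vehicle and 100% = reference inhibitor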
GDH-TPI counter: inhibits GDH-TPI coupling enzymes, artifact for Mtb FBA screen | 360,000 compounds, 1.2% hits | AID 588335 | inhibition, % at 4.8 µM | GDH-TPI coupled enzyme counterscreen, NADH absorbance; in the data active = inhibition above about 30%;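 note: 0% = DMSO wells and 100% = wells lacking the enzyme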
Rv3671c protease: Rv3671c (M. tuberculosis) protease inhibition; P9WHR9; inhibition, % at 5.96 µM; 320,000 compounds, 0.048% hits; AID 2606; in the data active = inhibition above about 38%;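 note: extracellular domain of Rv3671c used as enzyme; 0% = enzyme with DMSO and 100% = no enzyme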
RecA splice inh: Mtb RecA intein splicing inhibition; inhibition, % (test concentration not listed); cell-free RecA intein splicing, fluorescence; AID 2221; 290,000 compounds, 0.75% hits; in the data active = inhibition above about 30%; inconclusive = no clear call, values can overlap the other calls;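 note: 0% = vehicle wells and 100% = reference inhibitor control wells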
The depositor's hits bear a star; i = inactive; ? = inconclusive; nt = no result given; + = active, no number.

SMILES	Mtb bLac sens	Mtb UGM inh	FBA Mtb inh	GDH-TPI counter	Rv3671c protease	RecA splice inh
Cc1cc(C)c(OCC(=O)OCC(=O)N2CCCc3ccccc32)c(C)c1	55	3	0	4	6	0
COc1cc(C(=O)N2CCN(S(=O)(=O)c3ccc(C)cc3)CC2)ccc1OCC(=O)N1CCOCC1	nt	nt	0	4	nt	nt
CCCCc1nc(C(N)=O)c2[nH]c(=O)n(-c3ccccc3F)c2n1	?	0	136*	5	-1	2
C1=C(c2ccccc2)Nc2ncnn2C1c1ccccc1 (stereo unspecified)	59	1	14	-3	4	-267
O=C1c2ccccc2NC2(CCCC2)N1N=C1CCCC1	4	0	6	14	1	-2
Cc1ccccc1-c1nc(CS(=O)(=O)CC(=O)N2CCOCC2)c(C)o1	2	-3	2	1	-3	1
Nc1cc(S(=O)(=O)O)cc2ccc(S(=O)(=O)O)cc12	nt	nt	115*	1	nt	nt
COc1cccc(C(=O)N2CCC3(CC2)OCCO3)c1	-9	1	0	-11	-4	0
S=C(Nc1ccccc1)N1CCC(Cc2ccccc2)CC1	-5	-4	1	5	-1	3
OCc1ccc(-c2cccc3nccn23)cc1	nt	nt	+	13	nt	nt
Cc1c(C=O)c2ccccn2c1C(=O)c1ccc(F)cc1	7	-1	-2	33*	-7	0
O=C(/C=C/[C@H]1O[C@@H](n2cnc3c(NC(=O)c4ccccc4)ncnc32)[C@H](O)[C@@H]1O)NCc1cccs1	nt	nt	-2	nt	nt	nt
O=C(CO)c1c[nH]c2ccccc12	nt	nt	1	-1	nt	nt
NC(=O)C1CCN(C(=O)COc2ccc3c(c2)oc(=O)c2ccccc23)CC1	-11	5	112*	8	7	0
O=C1NC(=Nc2ccccc2)S/C1=C\c1ccccc1	4	3	0	33*	-9	3
CCCCc1nc(C(N)=O)c2[nH]c(=O)n(-c3ccc(OC)cc3OC)c2n1	?	-2	3	9	-5	-1
N#Cc1c(N)c(C#N)c(-c2ccc(O)cc2)c2c1CCCC2	-4	0	17	5	-10	13
COc1ccccc1C(=O)N/C(=C\c1cn(C)c2ccccc12)C(=O)NCCCN1CCOCC1	3	1	-2	36*	-7	-1
CCOc1ccc(C2C(C(=O)OC)=CN(CCOC)C=C2C(=O)OC)cc1	2	1	+	8	-1	-250
COCCN1C(=O)CCC1(C)C(=O)NC1CCCCC1 (stereo unspecified)	nt	nt	0	nt	nt	nt
O=C(CSc1nnnn1-c1ccccc1)c1ccc(O)cc1O	0	-3	-8	42*	-14	0
COc1ccccc1-c1coc2c(CN3CCC(C)CC3)c(O)ccc2c1=O	2	0	149*	27	-1	-8
O=C(O)CCCN1C(=O)C(=O)/C(=C(/O)c2ccc(Cl)cc2)C1c1ccccc1 (stereo unspecified)	-6	6	4	41*	-14	1
CCOC(=O)c1nc(NNC(=O)c2ccc([N+](=O)[O-])cc2)sc1C	8	1	-5	22	-4	-4
Cc1csc(NC(=O)/C=C/c2ccc3c(c2)OCO3)n1	7	0	-1	35*	-14	1
SMILES	Mtb bLac sens	Mtb UGM inh	FBA Mtb inh	GDH-TPI counter	Rv3671c protease	RecA splice inh
COc1cc(/C=N/n2cnnc2-n2nc(C)cc2C)cc([N+](=O)[O-])c1O	6	0	-11	38*	4	-5
CCN(CC)c1ccc(C(NC(C)=O)NC(C)=O)cc1	23	-1	-2	2	3	-1
CCOCCCN1CN(S(=O)(=O)c2ccc(Cl)cc2)c2nc3ccccc3nc21	8	1	24	16	-1	5
Cc1ccc(S(=O)(=O)NC(=O)Nc2cc(C)no2)cc1	2	2	-5	-6	-4	0
CCCCN(C(C)=O)c1ccc(S(=O)(=O)NC2=NCCCCC2)cc1NC(C)=O	3	-1	4	3	12	nt
O=C(N/N=C/C(Cl)=C\c1ccccc1)c1ccco1	-3	1	-1	33*	-8	2
N=c1c(S(=O)(=O)c2ccc(Br)cc2)cc2c(=O)n3ccccc3nc2n1Cc1ccco1	3	2	131*	15	-7	0
Cc1ccc(NC(=O)c2ccc3snnc3c2)cc1C	-8	1	-2	3	-9	0
CS(=O)(=O)c1ccc2nc(NC(=O)c3ccc(=O)[nH]c3)sc2c1	1	2	0	83*	0	-9
